Measured values as given in PubChem BioAssay (NCI).
Compounds without any hit were thinned out: in the full panel of roughly 83,000, 20% have a hit.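 Assay: single dose, 48 h. Readout: percent growth (0 = no net growth; negative = cell death). Active: <10.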 Activity calls are given as the source filed them.

test system: MDA-MB-468 breast; experiment: NCI-60 one-dose screen, 48 h (100 = growth as untreated, 0 = no growth, -100 = all killed); conditions: 10 µM unless noted

For `O=[n+]1c2ccccc2n([O-])c2cc(Cl)ccc21`, which growth is on record?
Its growth is -15.4% (active).

`CCCc1cc2c(=O)c(C(=O)OC)c[nH]c2cc1N(CC)CC` was tested. Which growth did it give?
The growth was 119% (inactive).

`COC(=O)[C@]12CC[C@@H](C)[C@H](C)[C@@H]1C1=CC[C@@H]3[C@@]4(C)C(C=O)=C[C@@](C)(CO)[C@@H]4[C@H](O)C[C@@]3(C)[C@]1(C)CC2` was tested. Which growth did it give?
The growth was -12% (active).

`O=[N+]([O-])c1ccc(NS(=O)(=O)c2ccc(Cl)c(Cl)c2)cc1` was tested. Which growth did it give?
The growth was 64.6% (inactive).

Which growth does the source give for `COc1ccc2c(c1)C(=O)/C(=C/c1ccc(O)cc1)O2` here?
The growth was -28.5% (active).

`O=C(CC1Sc2ccccc2NC1=O)NNc1ccc(F)cc1` (stereo not given) was tested. Which growth did it give?
Its growth is 92.7% (inactive).

`CC1=C(C(=O)OCc2ccccc2)C(c2ccc3c(c2)OCO3)n2c(nc3ccccc32)N1` (stereo not given) was tested. Which growth did it give?
The growth was 15.8% (inactive).

How did the growth turn out when `CN1CCN(c2nc(NCCNc3ccnc4cc(Cl)ccc34)c3ccccc3n2)CC1` was run?
Its growth is -51.6% (active).

`CC(C)c1ccc(C(=O)Nc2nc3ccc(O)cc3s2)cc1` was tested. Which growth did it give?
The growth was 2.85% (active).

For `Cc1ccc(C2CCCCC2)cc1Br`, which growth is on record?
Its growth is 97% (inactive).

How did the growth turn out when `O=[N+]([O-])c1cccc(/C=C/c2ccccn2)c1` was run?
The growth was 48.1% (inactive).

With `COc1cc(Br)c(OC)cc1Br` as the compound, how does the growth read?
The growth was 95.5% (inactive).

How did the growth turn out when `C=C1C(=O)O[C@H]2[C@H]1CC/C(COC(=O)C(=O)c1c[nH]c3ccc(OC)cc13)=C\CC[C@@]1(C)O[C@@H]21` was run?
The growth was -67.5% (active).

For `Fc1cnccc1-c1nc2ccc3[nH]ncc3c2c2c1CCCC2`, which growth is on record?
The growth was 1.78% (active).

How did the growth turn out when `CCCCCCC(=O)C(C)C` was run?
The growth was 98.8% (inactive).

For `CN1CC(c2ccccc2)C(C(=O)c2ccc(Br)cc2)C12C(=O)Nc1ccccc12` (stereo not given), which growth is on record?
The growth was 106% (inactive).

`COc1cc(C2CC(=O)Nc3c2c(C)nn3-c2nc3ccccc3[nH]2)cc(OC)c1O` (stereo not given) was tested. Which growth did it give?
The growth was 18.5% (inactive).

With `CC1=C(C(=O)OCC2CCN(C(=O)OC(C)(C)C)CC2)[C@H](c2cccc(C#N)c2)C2=C(CC(C)(C)CC2=O)N1` as the compound, how does the growth read?
The growth was 59.9% (inactive).

With `O=[N+]([O-])CC(c1ccccc1F)c1c[nH]c2ccccc12` (stereo not given) as the compound, how does the growth read?
The growth was 44% (inactive).

`N#Cc1cnn2c(-c3ccc(Cl)cc3)nc(NC3CC3)nc12` was tested. Which growth did it give?
The growth was 97% (inactive).

`C(=N/Nc1ncc(-c2cc3cc(-c4ccccc4)ccc3o2)s1)/c1cccs1` was tested. Which growth did it give?
Its growth is 77.6% (inactive).

For `COc1ccc(/C=N/NC(N)=S)c(OC)n1`, which growth is on record?
Its growth is 86.4% (inactive).

For `Cc1ccc2c(N/N=C\c3ccco3)cc(C)nc2n1`, which growth is on record?
Its growth is 70.2% (inactive).

With `C=C1C(=O)O[C@H]2[C@H]1CC/C(COC(=O)NCc1ccc(Cn3c(=O)sn(CCI)c3=O)cc1)=C\CC[C@@]1(C)O[C@@H]21` as the compound, how does the growth read?
Its growth is -37.1% (active).

`CS(=O)(=O)N(c1cc(-c2ccc3ncnc(Nc4cccc(Cl)c4)c3c2)cnc1Cl)S(C)(=O)=O` was tested. Which growth did it give?
Its growth is -42.1% (active).

How did the growth turn out when `COc1cc(C2=NN(c3ccc(S(N)(=O)=O)cc3)C(c3ccc(Cl)cc3)C2)cc(OC)c1OC` (stereo not given) was run?
The growth was 38.3% (inactive).

`O=Cc1c(O)c2ccccc2[nH]c1=O` was tested. Which growth did it give?
The growth was 94.5% (inactive).

With `Cc1ccncc1NC=O` as the compound, how does the growth read?
The growth was 107% (inactive).

`c1ccc2c(-c3nccs3)c[nH]c2c1` was tested. Which growth did it give?
Its growth is 91.3% (inactive).

For `COc1ccc(/C=C2\N=C(Nc3ccccc3)N(NC(=O)c3ccccn3)C2=O)cc1`, which growth is on record?
Its growth is 97.2% (inactive).

`c1ccc(Nc2ncc3c(n2)-c2cccn2CC3)cc1` was tested. Which growth did it give?
Its growth is 4.29% (active).

For `CN1CCN(CCCN2c3ccccc3Sc3ccc(C(F)(F)F)cc32)CC1`, which growth is on record?
The growth was -2.21% (active).

How did the growth turn out when `COC1=CC(c2ccc[nH]2)=N/C1=C\c1[nH]c(C)c(C(=O)CCC(=O)Oc2ccc3c(c2)CCC2C3CC[C@]3(C)[C@@H](O)CC[C@@H]23)c1C` (stereo not given in full) was run?
Its growth is 39.4% (inactive).

Which growth does the source give for `N#C/C(=C\c1ccc2ccccc2c1)C(=O)Nc1sc2c(c1C#N)CCC2` here?
The growth was 96.8% (inactive).

For `CC/C(=N/NC(N)=O)c1ccccc1`, which growth is on record?
The growth was 103% (inactive).

With `C=C(C)[C@@H]1CC[C@]2(C(=O)O)CC[C@]3(C)[C@H](CC[C@@H]4[C@@]5(C)C[C@@H](CC#Cc6ccc(Br)cc6)C(=O)C(C)(C)[C@@H]5CC[C@]43C)[C@@H]12` as the compound, how does the growth read?
Its growth is 6.26% (active).

Which growth does the source give for `Cn1c(N)c(N=O)c(=O)[nH]c1=O` here?
Its growth is 115% (inactive).

`COc1ccc(N2CCN(S(=O)(=O)c3oc(-c4ccccc4)nc3C#N)CC2)cc1` was tested. Which growth did it give?
The growth was 79.6% (inactive).

With `CCOC(=O)c1cnc2ccc(OC)cc2c1Nc1cccc(S(=O)(=O)NC)c1` as the compound, how does the growth read?
The growth was 113% (inactive).

For `CCN(CC)c1cc(N)c(Cc2c(N)cc(N(CC)CC)cc2Cl)c(Cl)c1`, which growth is on record?
The growth was -15.8% (active).
